Reference: PubChem BioAssay (Tox21)
Records with an inconclusive call do not appear. A call without a number means that no potency is given here. Unmarked numbers belong to inactive results. Calls of active or inactive are those of the source. The call rests on the fitted dose curve; in most records, active means well fitted cell-killing curve with a large enough effect in the repeat runs; inconclusive means weak or mixed curves, or effect the other way; inactive means flat fitted curve, though single readings scatter.

Legend:
[1] = cAMP Responsive Elements (CRE) small molecule antagonists, cell-based qHTS assay: qHTS cell viability counter screen (AID 2060913); further: nearly all actives have a fitted effect of over 40% in size
Method in brief: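 CRE-bla HEK293T cells were seeded in assay medium with 10% dialyzed FBS, incubated 18 hrs at 37 C, then exposed to compounds plus 0.25 uM final NKH477 for 3 hrs. Viability was read by CellTiter-Glo luminescence after 30 min, in the same wells.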

[2] = cAMP Responsive Elements (CRE) small molecule agonists, cell-based qHTS assay: qHTS cell viability counter screen (AID 2060914); further: nearly all actives have a fitted effect of over 50% in size
Method in brief: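 Cytotoxicity was measured as ATP luminescence (CellTiter-Glo, 30 min at room temperature) in the same wells as the CRE-bla FRET read-out. HEK293T CRE-bla cells had 3 h compound exposure at 37C/5% CO2.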
Potency means the concentration at half of the fitted maximal effect.

Compound	Potency [1]	Potency [2]	viability change, negative = cytotoxic [1]	activity change, negative = cytotoxicity [2]
COC(=O)/C=C/C(C)=C\C=C\C(C)=C\C=C\C=C(C)\C=C\C=C(C)\C=C\C(=O)O	inactive	inactive	–	–
Cc1noc(NS(=O)(=O)c2ccc(N)cc2)c1C	inactive	inactive	–	–
C#CC(O)C(CC)CCCC (stereo not given)	inactive	inactive	–	–
CC(C)=CCC/C(C)=C/C(=O)O	inactive	inactive	–	–
NC(=O)N[C@@H](CCC(=O)O)C(=O)O	inactive	inactive	–	–
CCO[Si](C)(C)OCC	inactive	inactive	–	–
O=C(O)c1ccccc1OP(=O)(O)O	inactive	inactive	–	–
CC(C)(C)Cl	inactive	inactive	–	–
CC1=CC(=O)CC(C)(C)C1	inactive	inactive	–	–
Oc1ccc(Cl)c2cccnc12	inactive	inactive	–	–
O=c1[nH]c(=O)n([C@H]2C[C@H](O)[C@@H](CO)O2)cc1C(F)(F)F	inactive	inactive	–	–
O=P(O)(OCc1ccccc1)OCc1ccccc1	inactive	inactive	–	–
CCO[Si](CCCNC(N)=O)(OCC)OCC	inactive	inactive	–	–
NC(Cc1ccc(F)cc1)C(=O)O (stereo not given)	–	–	19.3% [at 8.39 µM]	0.316% [at 8.39 µM]
CCCCN(CCCC)C(C(N)=O)c1ccc(OC)cc1 (stereo not given)	inactive	inactive	–	–
Cc1ccc2c(Cl)cc(Cl)c(O)c2n1	inactive	inactive	–	–
CCCCCCCCCCCc1ccccc1	inactive	inactive	–	–
O=[N+]([O-])c1ccc(Cl)cc1Cl	inactive	inactive	–	–
NC(=O)c1ncn([C@@H]2O[C@H](CO)[C@@H](O)[C@H]2O)n1	inactive	inactive	–	–
Cc1cc(=O)oc2cc(O[C@@H]3SC[C@@H](O)[C@H](O)[C@H]3O)ccc12	inactive	inactive	–	–
Clc1cc(Cl)c(Cl)cc1Cl	inactive	inactive	–	–
CCC(=O)O[C@]1(C(=O)COC)[C@@H](C)C[C@H]2[C@@H]3CCC4=CC(=O)C=C[C@]4(C)C3(F)[C@@H](O)C[C@@]21C (stereo not given in full)	inactive	inactive	–	–
Cc1cc(O)ccc1O	inactive	inactive	–	–
CCN(CC)CCCN(c1ccccc1)C1Cc2ccccc2C1	inactive	inactive	–	–
Cc1ccc2cccnc2c1	inactive	inactive	–	–
COc1c(C)c2c(c(O)c1C/C=C(\C)CCC(=O)O)C(=O)OC2	inactive	inactive	–	–
Cc1ccc(N)c([N+](=O)[O-])c1	inactive	inactive	–	–
CC(CCO)CCCC(C)(C)O (stereo not given)	inactive	inactive	–	–

Compound	Potency [1]	Potency [2]	viability change, negative = cytotoxic [1]	activity change, negative = cytotoxicity [2]
C[Si](C)(C)Cl	inactive	inactive	–	–
BrCCOc1ccccc1	inactive	inactive	–	–
COc1cc(-c2ccc(=O)[nH]n2)ccc1OC(F)F	inactive	inactive	–	–
CC(C)(C)C1CCC(=O)CC1	inactive	inactive	–	–
CCCCCC(N)=O	inactive	inactive	–	–
C[C@@H]1CN(CCCn2c3ccccc3c3ccccc32)C[C@H](C)N1	inactive	inactive	–	–
CC(=O)OCC(C)OC(C)=O (stereo not given)	inactive	inactive	–	–
Nc1ccc(O)c(C(=O)O)c1	inactive	inactive	–	–
O=C1CCCCCCCCCCCCCCCO1	inactive	inactive	–	–
CCC(=O)/C=C/c1ccc(OC)cc1	inactive	inactive	–	–
c1cnccn1	inactive	inactive	–	–
Cc1cc(O)c(C(C)(C)C)cc1C(C)(C)C	43.3 µM (active)	48.6 µM (active)	–	–
COc1ccnc2c1CCCCC2S(=O)c1nc2ccccc2[nH]1 (stereo not given)	inactive	inactive	–	–
COc1ccc(C)cc1	inactive	inactive	–	–
Cc1c(C)c2c(c(C)c1OC(=O)CCC(=O)O)CC[C@@](C)(CCC[C@H](C)CCC[C@H](C)CCCC(C)C)O2	inactive	inactive	–	–
COc1cc(S(=O)(=O)Nc2ccccc2)c(OC)cc1N	inactive	inactive	–	–
O[C@@H]1CO[C@H]2[C@@H]1OC[C@@H]2O	inactive	inactive	–	–
Cc1cc(O)c(Cl)cc1C	inactive	inactive	–	–
CC1=CC(=O)[C@H]2C[C@@H]1C2(C)C	inactive	inactive	–	–
CCCCCCCCCCCCCCCC(=O)O	inactive	inactive	–	–
CC(COc1ccc(C(C)(C)C)cc1)OS(=O)OCCCl (stereo not given)	inactive	inactive	–	–
COc1ccc2sc(C(=O)Nc3nnn[nH]3)c(OC(C)C)c2c1	inactive	inactive	–	–
NCC1(Cc2noc(=O)[nH]2)CCCCC1	inactive	inactive	–	–
Cc1ccccc1C#N	inactive	inactive	–	–
CN(C)CCCOC1(Cc2ccccc2)CCCCCC1	inactive	inactive	–	–
CO[Si](C)(C)OC	inactive	inactive	–	–
CCCCCCCCCCCCCC=O	–	–	-4.53% [at 8.39 µM]	15.9% [at 8.39 µM]
